Screens from PubChem BioAssay.
Shown are actives, neighbours in structure and some others; about 2.8% of the full set was active somewhere.
SNCA viab count – reduces viability of HEK-293 SNCA reporter cells; HEK-293-SNCA-luc viability, GF-AFC fluorescence, 24 h; Potency, µM (titrated, usually from 57.1 µM), usual class: cytotoxic; 150,000 compounds, 0.12% hits; also: nearly all actives have a fitted effect of over 30% in size
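Cytotoxicity counterscreen: after 24 h compound treatment of genome-edited SNCA-luciferase HEK-293 cells, live-cell protease substrate GF-AFC read by fluorescence after 30 min; activity scaled between DMSO (0%) and medium-only (-100%), curves Hill-fitted.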
KDM5B inhibitor – blocks human KDM5B histone demethylase activity; KDM5B demethylase, FDH-coupled NADH fluorescence (FDH is formaldehyde dehydrogenase); Potency, µM (top dose mostly 57.7 µM), actives largely listed as inhibitors; 220,000 compounds, 2.6% hits; AID 1347165; also: nearly all actives have a fitted effect of over 70% in size
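KDM5BΔAP (200 nM final) in 50 mM HEPES pH 7.5, 0.01% Tween-20 was preincubated 10 min at RT with compound over a concentration range. Substrate mix (H3K4me3 12.5 µM, α-KG 25 µM, Fe²⁺, ascorbate, NAD⁺, FDH) was added, and NADH fluorescence change over 30 min gave dose-response curves.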
IP6K1 inh – inhibitors of human IP6K1; Q92551; IP6K1 kinase, ADP-Glo luminescence, 2 h; stronger effect = lower value; activity change, % (series mostly up to about 58 µM); 140,000 compounds, 0.81% hits; AID 1645851; in the data active = activity change below about -25%
Target sequence (Q92551 whole entry, looked up): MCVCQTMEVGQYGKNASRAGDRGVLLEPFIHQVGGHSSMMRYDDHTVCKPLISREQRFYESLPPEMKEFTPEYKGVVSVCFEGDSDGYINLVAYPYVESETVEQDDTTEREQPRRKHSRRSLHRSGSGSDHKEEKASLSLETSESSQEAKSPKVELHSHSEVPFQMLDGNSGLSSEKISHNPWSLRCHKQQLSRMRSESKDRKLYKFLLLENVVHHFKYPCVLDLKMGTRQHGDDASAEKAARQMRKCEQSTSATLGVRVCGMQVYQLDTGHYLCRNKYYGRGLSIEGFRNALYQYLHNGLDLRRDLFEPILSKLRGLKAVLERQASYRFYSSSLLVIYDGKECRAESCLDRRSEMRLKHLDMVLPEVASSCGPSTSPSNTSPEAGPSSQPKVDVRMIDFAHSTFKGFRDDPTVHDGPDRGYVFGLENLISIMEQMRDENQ
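ADP-Glo luminescence measures ADP made by human IP6K1 during a 2 h RT reaction with ATP/IP6 (mix at 1.3 mM/130 uM); top library doses 57.5 and 19.1 uM final.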
SNCA expr inhib – inhibitors of alpha-synuclein (SNCA) gene expression; HEK-293 SNCA-luciferase knock-in, luminescence, 24 h; Potency, µM (titrated, usually from 57.2 µM), actives largely listed as inhibitors; 140,000 compounds, 0.17% hits; also: nearly all actives have a fitted effect of over 45% in size
Large screens that a line does not name were inactive. Unless noted, calls follow the shape of the dose curve; as a rule, active = well fitted curve in the direction sought with a large enough effect; inconclusive = small, poorly fitted or top-dose-only effect, or another doubt; inactive = no such curve, though single readings can be large; an effect the other way counts as inactive or inconclusive.

Cc1nn(CC(=O)O)c(=O)c2nc(-c3ccccc3)sc12	KDM5B inhibitor 32µM
CCCCNC(=O)c1cc2n(n1)CC(c1ccc3c(c1)OCO3)OC2 (stereo unspecified)	none
O=C(C1CCCCC1)N1CCC2(CC1)NCc1ccccc1NC2=O	none
COCCn1nc2n(c1=O)CCN(Cc1scnc1C)CC2	none
CC(=O)c1c(C)nn(CC(=O)N2CCN3C(=O)CN(C)C(=O)C3C2)c1C (stereo unspecified)	none
CN1CCC(N2CC[C@H](c3nc4ccccc4[nH]3)C2)CC1	none
CC1=C[C@@H](CNCCN(C)C)[C@H](C(C)C)C[C@H]1Cc1nnc(-c2ccc(C)cc2)o1	none
COCC(C)NC(=O)Cc1nc(-c2ccccc2)oc1C (stereo unspecified)	none (no result: SNCA viab count, IP6K1 inh, SNCA expr inhib)
O=C(CCc1ncc(-c2ccccc2)o1)Nc1ccc(Cl)cc1F	none (no result: SNCA viab count, IP6K1 inh, SNCA expr inhib)
CCCn1cc(-c2ccnc(NCc3cccc(C)c3)n2)c(C)n1	KDM5B inhibitor 28.2µM
C=Cc1ccc(Cn2c(C(=O)O)c(CNCCc3ccccc3)c3ccc(C)cc32)cc1	SNCA viab count 28.2µM, KDM5B inhibitor inconclusive, SNCA expr inhib inconclusive
COC(=O)c1c(NC(C)=O)c2cc(NC3CCN(C(C)=O)CC3)cnc2n1CC1CCCO1 (stereo unspecified)	SNCA viab count inconclusive, KDM5B inhibitor 20µM
Cc1ccc(-c2nnc3ccc(NCCc4ccccn4)nn23)nc1	KDM5B inhibitor inconclusive
CCc1nnc2ccc(N3CCCCC3)nn12	none
CN(C)c1ccc(-c2nc(-c3nnn4c3COC(c3ccccc3Cl)C4)no2)cc1 (stereo unspecified)	KDM5B inhibitor 25µM
O=C1CC2CCCC(C1)N2C(=O)c1cccc2[nH]ccc12	KDM5B inhibitor 35µM
Cc1cc(C(=O)NCc2ccc(F)cc2)c2c(C3CCNCC3)noc2n1	SNCA expr inhib inconclusive
CN(C)C(=O)c1ccn2nccc2c1	KDM5B inhibitor 31.6µM
COCCN1CCNc2cc(Nc3cccc(N(C)C)c3)ncc2C1	KDM5B inhibitor 35µM
C[C@]1(O)CCN(Cc2ccc(-c3ccccc3C#N)o2)C[C@@H]1O	KDM5B inhibitor 25µM
COC(=O)c1sccc1NC(=O)N1CCCC1c1noc(COc2ccc(F)cc2)n1 (stereo unspecified)	KDM5B inhibitor 32µM
CN(C(=O)[C@@H]1C[C@H](c2cccc(C(F)(F)F)c2)N(Cc2cnn(C)c2)C1)c1ccccc1	none
COCCCNC(=O)c1ccc2nccn2c1	none (no result: KDM5B inhibitor)
COc1ccc(-c2nc3c(c(=O)[nH]2)CCN(S(=O)(=O)c2cccs2)C3)cc1	KDM5B inhibitor 20µM
COc1ccc2[nH]c(=O)c(CCC(=O)O)cc2c1	KDM5B inhibitor 28.2µM
Cc1nc2scc(CC(=O)N3CCOCC3)n2c(=O)c1-c1cc(C)n(-c2ccc(C(C)C)cc2)n1	KDM5B inhibitor 25µM
O=C1CCN(Cc2ccncc2)CCCC(C(=O)N2CCN(c3ccccn3)CC2)CCN1 (stereo unspecified)	KDM5B inhibitor inconclusive
CCCc1nc(SC)ncc1C(=O)Nc1cccc(F)c1	none (no result: SNCA viab count, IP6K1 inh, SNCA expr inhib)
O=C(CNC(=O)c1cccs1)NCC1COc2ccccc2O1 (stereo unspecified)	none (no result: SNCA viab count, IP6K1 inh, SNCA expr inhib)
CCn1ccc(C(=O)N2CCc3nc(NC)nc(C(=O)N4CCCC4)c3C2)n1	KDM5B inhibitor 18µM
COc1ccc2cc(CNC(=O)C(C)C)ccc2c1	none (no result: SNCA viab count, IP6K1 inh, SNCA expr inhib)
COc1ncccc1-c1cn(C)c(=O)n2cc(CN3CC[S+](=O)([O-])CC3)nc12	none
O=C(NCc1ccc(Cl)cc1)c1cc2n(n1)CC(c1ccc3c(c1)OCO3)OC2 (stereo unspecified)	SNCA viab count inconclusive, KDM5B inhibitor 28.2µM, SNCA expr inhib inconclusive
COc1cccc(-c2cc3c(=O)n(CCNC(=O)c4ccc5cc[nH]c5c4)ccn3n2)c1	KDM5B inhibitor 35.5µM
Cc1ccc(NC(=O)c2cc3c(N4CCSCC4)nc(C)cn3n2)c(F)c1	KDM5B inhibitor 28µM
COc1ccc(C(=O)N2CCN(C(=O)c3nnn4c3COC(c3ccc(C)cc3)C4)CC2)cc1F (stereo unspecified)	none
Clc1ccc(CN2CCC3(CC2)CC(Cc2ccccc2)=NO3)cc1	SNCA expr inhib inconclusive
O=C(NC1CC1)c1ccc2ccnn2c1	KDM5B inhibitor 31.6µM
CC(C)Oc1cccc(-c2cccc(COc3cnc4c(ccn4CC(=O)O)c3)c2)c1	KDM5B inhibitor inconclusive
CCc1noc(-c2cccn3c(CNC(=O)c4c(F)cccc4Cl)nnc23)n1	KDM5B inhibitor 28.2µM
CC(C)(C)c1nnc([C@H]2CCN(Cc3cnc4ccccc4c3)C2)o1	KDM5B inhibitor 35µM
O/N=C/c1cn(Cc2ccc(F)cc2)c2ccccc12	none (no result: SNCA viab count, IP6K1 inh, SNCA expr inhib)
O=C(NCc1ccco1)c1ccc2c(c1)n(Cc1ccc(F)cc1)c(=O)c1ccnn12	SNCA viab count inconclusive, KDM5B inhibitor 28.2µM, SNCA expr inhib inconclusive
Fc1ccc2cnc(N3CCC(N[C@H]4C[C@@H]5OCC[C@H]45)CC3)nc2c1	KDM5B inhibitor 25.1µM
O=C(Nc1cccn2cnnc12)c1ccc(S(=O)(=O)NCCO)cc1	KDM5B inhibitor 28µM
CC(NC(=O)c1ccc(-c2ccc(N3CCCCCC3)nc2)cc1)c1cccnc1 (stereo unspecified)	SNCA viab count inconclusive, SNCA expr inhib inconclusive
O=C(Nc1ccccn1)C1CC(=O)N(c2ccc3c(c2)OCO3)C1 (stereo unspecified)	none (no result: SNCA viab count, IP6K1 inh, SNCA expr inhib)
CCN1CCN(Cc2ccc(NC(=O)c3ccc(C)c(Oc4ncnc5[nH]c(C)cc45)c3)cc2C(F)(F)F)CC1	SNCA viab count inconclusive (no result: KDM5B inhibitor, SNCA expr inhib)
O=C1N[C@H](CC(=O)N2CCN(c3ccc(C(F)(F)F)cn3)CC2)C(=O)Nc2ccccc21	KDM5B inhibitor 22µM, SNCA expr inhib inconclusive
CC(C)CNc1ccc2c(n1)C(C)(C(=O)N1CCOCC1)CN(Cc1ccccc1)C2 (stereo unspecified)	SNCA viab count inconclusive, KDM5B inhibitor 32µM
O=C(Nc1ccc(Cl)c(Cl)c1)c1nn(-c2ccccc2)c(=O)c2ccccc12	none (no result: SNCA viab count, IP6K1 inh, SNCA expr inhib)
O=C1[C@H]2CC[C@H](CN(Cc3ccc(-n4ccnc4)cc3)C2)N1CC1CCC1	KDM5B inhibitor 20µM
CN(C)C(=O)c1ccn2cncc2c1	KDM5B inhibitor 35.5µM
Cc1noc(C)c1-c1nccc2c(=O)cc(-c3ccccn3)oc12	KDM5B inhibitor 28µM
Cc1cccc(-n2nc(-c3c(C)nc4scc(CC(=O)NC5CC5)n4c3=O)cc2C)c1	SNCA viab count inconclusive, KDM5B inhibitor 25µM
CS(=O)Cc1cccc(C(=O)NC2CCN(Cc3ccc(Cl)cc3)CC2)c1 (stereo unspecified)	none (no result: SNCA viab count, IP6K1 inh, SNCA expr inhib)
COc1cc(NC(=O)c2cc3n(n2)CC(c2ccc(Br)cc2)OC3)cc(OC)c1OC (stereo unspecified)	KDM5B inhibitor 32µM, SNCA expr inhib inconclusive
CN1CCCC2(C1)CN(C)c1ccc(C(=O)NCCc3ccccc3)cc12 (stereo unspecified)	KDM5B inhibitor 31.6µM
O[C@@H]1C[C@@H](c2nc(-c3ccccc3)no2)N(Cc2ccncc2)C1	none
CC(C)N1CCN(C(=O)c2cc3c(=O)[nH]c(-c4ccccc4)cn3n2)CC1	KDM5B inhibitor 25.1µM
COc1ccc(-c2nnc3ccc(NCCc4ccccn4)nn23)nc1	KDM5B inhibitor 39.8µM
CCOc1ccc(CC(=O)NC2CCN(c3cc(-c4ccc(F)cc4)[nH]n3)C2)cc1OCC (stereo unspecified)	KDM5B inhibitor 8.9µM
